# Source: the supplement of paper PMC3334620
# Over roughly 33,000 sequences, “E-score (-0.5 to 0.5)” has its median near -0.043; the highest 2% begin near 0.37. The full list was thinned out, with the highest values kept by preference.
# Target: T1, Upc2 (UniProt Q12151)
# T1 sequence: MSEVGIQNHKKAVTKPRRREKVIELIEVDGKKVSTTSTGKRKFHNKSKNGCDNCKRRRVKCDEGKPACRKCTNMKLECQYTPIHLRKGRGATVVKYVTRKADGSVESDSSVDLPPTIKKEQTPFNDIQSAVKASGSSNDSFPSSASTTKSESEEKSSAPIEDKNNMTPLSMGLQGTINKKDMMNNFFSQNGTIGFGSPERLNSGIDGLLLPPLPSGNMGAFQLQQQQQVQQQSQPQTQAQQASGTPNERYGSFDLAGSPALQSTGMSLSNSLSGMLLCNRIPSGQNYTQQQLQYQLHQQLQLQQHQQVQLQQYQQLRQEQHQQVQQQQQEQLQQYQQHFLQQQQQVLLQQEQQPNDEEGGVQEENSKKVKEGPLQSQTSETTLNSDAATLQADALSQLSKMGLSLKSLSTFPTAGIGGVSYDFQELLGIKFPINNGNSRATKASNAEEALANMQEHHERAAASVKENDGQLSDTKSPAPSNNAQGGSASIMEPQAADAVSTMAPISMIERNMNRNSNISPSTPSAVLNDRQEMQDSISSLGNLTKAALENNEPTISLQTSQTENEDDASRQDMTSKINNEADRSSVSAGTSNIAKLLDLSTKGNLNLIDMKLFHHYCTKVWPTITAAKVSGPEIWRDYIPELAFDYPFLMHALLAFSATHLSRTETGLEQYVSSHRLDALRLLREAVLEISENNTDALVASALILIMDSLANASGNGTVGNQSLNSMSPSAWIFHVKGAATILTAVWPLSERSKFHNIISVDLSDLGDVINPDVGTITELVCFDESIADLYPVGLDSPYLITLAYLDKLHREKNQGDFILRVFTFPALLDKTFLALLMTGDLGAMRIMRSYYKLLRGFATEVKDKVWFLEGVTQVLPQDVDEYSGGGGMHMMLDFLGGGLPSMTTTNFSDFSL
# Test: PBM E-score (8-mer binding enrichment) (E-score (-0.5 to 0.5)); higher = stronger / more preferred TF binding
# Settings: protein concentration: 200 nM; construct: GST-full length
# Method in brief: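 For each ungapped eight-base word taken together with its reverse complement, the Universal PBM Analysis Suite assigned an E-score. Binding data came from GST-tagged yeast transcription factors, applied at about 100-200 nM, on universal all-10-mer Agilent arrays made double-stranded by primer extension. Fluorescent anti-GST marked bound protein, and scans were normalised with masliner.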
row,Sequence,PBM E-score
1,CGTCTAGA,0.121
2,CTTACGAA,0.399
3,CTATCAGA,-0.13
4,CCTCTATC,-0.122
5,GGCACACA,-0.136
6,ACTGTGCG,0.134
7,ACGAGAGC,0.375
8,CCATACAA,-0.09
9,CTTTAAAG,-0.114
10,GCAGTACC,-0.124
11,AATTTGTC,0.0333
12,ACCATCTG,-0.225
13,ATACATGC,0.169
14,CGGGAACC,-0.12
15,ATTTACGG,0.297
16,CGGCTGCC,-0.0671
17,CTATAGCA,-0.0859
18,GAAACGCC,0.0519
19,GAACGGGA,0.238
20,ACGACACG,0.295
21,AGCAATCC,-0.121
22,AGACGATC,-0.0293

row,Sequence,PBM E-score
1,ACAACTAC,-0.129
2,ATCTCGTC,0.123
3,ACACGAGC,0.273
4,CTTCGTGC,-0.0549
5,AGTATAAA,0.238
6,CCTGAAGC,-0.175
7,ACGTTCCC,0.0935
8,CATACAAA,0.114
9,CGCATACG,0.439
10,GTCGTAAA,0.477
11,GCCGTTCA,0.31
12,GCGAGGAC,-0.102
13,ACGAGGAG,0.306
14,ATTAACGA,0.424
15,GATTCGGA,0.11
16,CCTAGGAG,-0.273
17,CAGCTAGG,-0.352
18,AGACCCTG,-0.259
19,GAGTCGCA,0.0248
20,GCCGTAAC,0.225
21,CGTTTAAC,0.473
22,AACGTCGA,0.202

row,Sequence,PBM E-score
1,AACCTGCT,-0.0408
2,AATGACCC,-0.157
3,ATTGGACA,-0.0219
4,CTCCTTAC,0.112
5,GTATATAA,0.298
6,ACGCTAGG,-0.165
7,AACGAGGG,0.43
8,GTATAATA,0.375
9,AAAGTGTT,0.0836
10,ACAGCGGT,-0.15
11,ACATAGGC,-0.126
12,AATGCAGA,-0.0923
13,AGGTATAT,-0.0562
14,GGACGAAA,-0.0427
15,GTAAACGA,0.491
16,TAACTCGA,0.109
17,ATTACGTA,0.309
18,AACTTTGT,-0.172
19,AAGGACGT,0.0675
20,AAGACTCA,-0.172
21,AATACGTG,0.155
22,CACATACG,0.401

row,Sequence,PBM E-score
1,GTGCCAAC,-0.0672
2,AGTCGTAA,0.379
3,GTGAGAAC,-0.188
4,ATGTACGG,0.373
5,AACGAGGT,0.448
6,GAATACGC,0.175
7,AACTCGTC,0.0662
8,GGCGTAAC,0.0403
9,GTATAGCA,0.377
10,GGTCGTAC,0.462
11,ATACGGCG,0.43
12,ATCGTTGG,0.0354
13,CACGTAAA,0.253
14,CAGCACAA,0.0156
15,GGCGTCTA,-0.152
16,CCCCTTTA,-0.129
17,AACGCGTT,0.248
18,CGTATCAG,0.381
19,CGTAAATA,0.34
20,TTTAGAAA,0.133
